Screening data as filed in PubChem.
The sample as a whole holds a higher share of hits than the screen did.
Pf Dd2 inh: Plasmodium falciparum Dd2 growth inhibition; P. falciparum Dd2 growth, SYBR Green, 72 h; Potency, µM (series often up to 28.9 µM), most hits filed as inhibitors; hit rate 4.3% among 120,000; AID 1347417; active means well fitted inhibition curve with a large enough effect; further: nearly all actives have a fitted effect of over 65% in size
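Infected erythrocytes (Dd2, 0.3% parasitemia, 2.5% hematocrit final) are added to compound in RPMI-1640/Albumax II medium, grown 72 h at 37C in low oxygen, then lysed with saponin/Triton-X containing SYBR Green and read by fluorescence.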
Each line names hits and unclear results; the compound was inactive in the other large screens.

CCCc1noc(-c2cn(C3CCN(C(=O)c4ccc[nH]4)CC3)nn2)n1	none
CCOC(=O)c1sc(NC(=O)c2nc(SC)ncc2Cl)c(C(=O)OCC)c1C	none
Cc1c(C)n(Cc2ccccc2)c2ccc(C(=O)NCc3ccccc3F)cc12	none
COc1ccc(C(=O)N[C@@H]2CCC[C@@H]2C(=O)N2CCCCC2)cc1	none
CCOC(=O)N1CCc2c(sc3c2c(=O)n(-c2ccccc2)c(=O)n3CC(=O)Nc2ccc(OC)cc2OC)C1	Pf Dd2 inh 4.5µM
COc1ccc(CN2CCC(N3CCCNC3=O)CC2)cc1	none
COc1cccc(CC(=O)N2CCCn3nc(C)c(-c4ccnn4C(C)C)c32)c1	none
CC(C)CCN1CC2(CCCN(C(=O)Cn3ccc(=O)[nH]c3=O)C2)CCC1=O (stereo not drawn)	none
COCC1CN(C2CCC2)CC12CCN(C(=O)COc1cccc(C)c1)CC2 (stereo not drawn)	Pf Dd2 inh 5µM
CCC(=O)N1CCc2cc(Br)cc(S(=O)(=O)NCc3ccccc3)c21	none
Cc1nn(-c2ccccc2)c(C)c1[C@@H]1C=C[C@@H](NCc2ccc(F)cc2)C1	Pf Dd2 inh 5.01µM
CCOc1ccc(S(=O)(=O)N2C[C@@H](F)C[C@H]2C(=O)N2CCc3ccccc3C2)cc1	none
CNC(=O)[C@@H]1CN(C(=O)c2ccc(Cl)cc2OC)C[C@H]1c1nc(C)no1	none
CCOC(=O)N1CCc2c(sc3c2c(=O)n(Cc2ccccc2)c(=O)n3Cc2c(F)cccc2Cl)C1	Pf Dd2 inh 3.2µM
O=C1C[C@@H]2CCN(C(=O)NC3CCCCC3)C[C@@H]2CCN1Cc1ccc2c(c1)OCO2	none
CN(C)c1ccc(CN2C[C@H](O)C[C@H]2c2nc(C3CC3)no2)cc1	none
COC(C(=O)N1CC(=O)N(Cc2cccnc2)CC(OCc2ccccc2)C1)c1ccccc1 (stereo not drawn)	none
CS(=O)(=O)N1CCc2ccc(C(=O)N3CCN(Cc4ccc5c(c4)OCO5)CC3)cc21	none
COc1cccc(C(=O)N2CCC(c3nc(C4CCOC4)no3)CC2)c1 (stereo not drawn)	none
COc1ccc(CN(CC2CCCO2)C(=O)C2CCN(CC(N)=O)CC2)cc1 (stereo not drawn)	none
Cc1ccc(C(=O)N2CCC3(CC2)CCN(CCc2ccccc2)c2ccccc2O3)cc1	Pf Dd2 inh 11µM
COc1ncccc1-c1cc(-c2c(C)noc2C)c2cncn2c1	Pf Dd2 inh 10µM
O=C(CCc1ccccc1)N1CCC2(CC1)CC(N(C(=O)c1ccccc1)C1CC1)CCO2 (stereo not drawn)	none
CC(=O)N1CCN(c2nc3c(s2)CC(C(=O)NCCC2CCN(C)CC2)CC3)CC1 (stereo not drawn)	none
CSCC[C@@H]1NC(=O)c2cc(NC(=O)CCc3ccc4c(c3)CCO4)ccc2NC1=O	none
CC(=O)N1Cc2ccccc2OC2(CCN(C(=O)CN(C)C)CC2)C1	none
CC(C)(c1nc(-c2cccnn2)no1)n1cccc1	none
CCOC(=O)c1cnc2c(ccc3ccccc32)c1Nc1ccc(OCC)cc1	none
COCCNc1cc(-c2noc([C@@H]3CCCN3Cc3ccccn3)n2)ccn1	none
COc1ccc(C(=O)N2CCC3(CC2)N(c2ccccc2)C(=O)CS3(=O)=O)cc1	none
CCc1ccc(-n2c(=O)c3cccnc3n2CC(=O)NCc2ccc(F)cc2)cc1	none
O=C(Cn1c(=O)n(-c2cccc(Cl)c2)c(=O)c2sc3ccccc3c21)NC1CCCCC1	none
Cc1ccc(NC2=C(c3ccc(C(F)(F)F)cc3)C(=O)c3ccccc32)cc1C	Pf Dd2 inh 0.79µM
CN(Cc1ccc(F)cc1)c1ccc2ncc(Nc3ccnc(N4CCOCC4)c3)n2n1	Pf Dd2 inh 4µM
CC(C(=O)NCc1ccccc1F)C1CCOCC1 (stereo not drawn)	none
CCOC(=O)CC(NC(=O)CCc1c(C)nc2c(c(C)nn2-c2ccc(C)c(C)c2)c1C)c1ccc(C)cc1 (stereo not drawn)	Pf Dd2 inh 4.5µM
COc1cc(CN2CCC(C)(C#N)CC2)ccc1OCC(O)CN1CCOCC1 (stereo not drawn)	none
CC(C)CNc1ccc2c(n1)C(C)(C(=O)Nc1ccncc1)CN(Cc1ccccc1)C2 (stereo not drawn)	Pf Dd2 inh 2.2µM
CCCCCn1c(=O)[nH]c2cc(C(=O)N3CCN(c4ccccc4F)CC3)ccc2c1=O	none
COCCN1C(=O)c2ccccc2C(C(=O)NCc2ccccc2F)C12CCCCC2 (stereo not drawn)	none
O=C1CC(c2ccccc2)N(Cc2ccncc2)CCCN(C(=O)C2CCCCC2)CCN1 (stereo not drawn)	none
CCC(=O)N1CCc2cc(Br)cc(S(=O)(=O)N3CCCC(C(=O)Nc4ccc(OC)cc4OC)C3)c21 (stereo not drawn)	none
O=C1CC(c2ccccc2)N(C(=O)c2cccs2)CCCCCCN1 (stereo not drawn)	none
OC1(CN2CCCCC2)CCN(Cc2ccc(F)c(Cl)c2)C1 (stereo not drawn)	Pf Dd2 inh 8.9µM
O=C(O)c1cccc(C2CCCN(C(=O)c3ccccc3-c3ncn[nH]3)C2)c1 (stereo not drawn)	none
CN(C)c1cc(N2CCCC(NC(=O)c3ccnn3C)C2)ncn1 (stereo not drawn)	none
CC(=O)NC1CC2(CCN(C(=O)c3c(C)noc3C)CC2)Oc2ccccc21 (stereo not drawn)	none
N[C@H]1c2ccccc2C[C@@H]1NC(=O)COc1ccc(Cl)cc1Cl	none
Cc1cc(C)c(CNC(=O)c2cc(-c3ccccc3C)cc3c2OCCN3C(C)C)c(=O)[nH]1	none
O=C(NCc1ccco1)N1CC(n2cc(COc3ccccc3)nn2)C1	none
C[S+](=O)([O-])c1ccc(-c2nc(C(=O)NC3CC3)n3ccccc23)cc1	none
COCC(=O)N(C1CCOCC1)C1CCN(S(=O)(=O)c2cccnc2)CC1	none
Cc1ccc2oc([C@H]3CCN(Cc4ccc(N(C)C)cc4)C3)nc2c1	none
Cc1ccc(CN2C(=O)NC3(CCCN(C(=O)c4cccc(Cl)c4)C3)C2=O)cc1 (stereo not drawn)	none
O=c1c2nc(NCc3ccccc3)ccc2ncn1Cc1ccccc1	none
CC(C)c1ccccc1OCC(=O)c1ccc2c(c1)N(CC(=O)N1CCOCC1)C(=O)CO2	none
CC(=O)N[C@H]1C[C@@H](Cc2cc(CN(C)C)on2)C1(C)C	none
CC1(C)CN(Cc2cn(Cc3ccccc3)nc2-c2cc3ccccc3o2)CCO1	Pf Dd2 inh 8.9µM
COc1cccc(C(=O)N2CCC(N3C[C@H](O)C[C@H]3C(=O)NCc3ccc(C)o3)CC2)c1	none
COCCn1cnc2ccc(OCc3ccc(Cl)cc3)nc2c1=O	Pf Dd2 inh 11µM
CCOc1ccc(S(=O)(=O)c2cn(CC)c3ccc(F)cc3c2=O)cc1	none
CC(C)(C)c1cc(C[C@H]2CNCC[C@H]2CC(=O)N2CCCCC2)no1	none
CN(Cc1cccc2ccccc12)C1CCCc2ccccc21 (stereo not drawn)	Pf Dd2 inh 11µM
C=CCN1CC(C(=O)N2CCN(Cc3ccccc3C#N)CC2)CC1=O (stereo not drawn)	none
c1cc(-c2cc3c(ccn3Cc3ccncc3)c(N3CCOCC3)n2)cc(N2CCOCC2)c1	none
CCN(C(=O)Cn1c(C)cc2nc3n(c(=O)c21)CCCCC3)c1cccc(C)c1	none
Cc1cccnc1NCCNC(=O)c1cc(S(N)(=O)=O)ccc1F	none
CC(C)C[C@@H]1N[C@H](C(=O)NCCOc2ccccc2)Cc2c[nH]c3cccc1c23	Pf Dd2 inh 13µM
CC(C)NC[C@H]1COCc2nc3cc(C(F)(F)F)ccc3n21	none
Cc1cnc(C(=O)N[C@@H]2CCC[C@@H]2C(=O)NCc2ccccc2)cn1	none
Cc1cccn2c(CNC(=O)CCc3cc4n(n3)CCCNC4)cnc12	none
COc1cccc(NC(=O)c2cc3c(-c4ccc(Cl)cc4)nn(C)c3s2)c1	Pf Dd2 inh 3.2µM
COCCN(C)C[C@@H]1CN(C(=O)c2cnn(-c3ccccc3)c2)C[C@@H]1CO	none
C[C@@H](NC(=O)Cc1ccccc1)c1c(-c2ccc(Cl)cc2)noc1C(=O)O	none
CN(C)Cc1cc(CC2(NCc3ccc(N(C)C)cc3)COC2)no1	none
Cc1ccc(NC(=O)c2nnn(Cc3ccccc3)c2N)cc1C	none
CN(Cc1ccccc1)C(=O)CCc1ccnc(N2CCOCC2)c1	none
CCOc1ccc(-n2c(/C=C/c3cccc(F)c3)nc3cc(OC)c(OC)cc3c2=O)cc1	none
C=CCNC(=O)CCc1c(CC)nn(-c2ccc(OC)cc2)c1Oc1ccccc1F	none
COC1CCC12CCN(C(=O)c1cc(C)n(C)n1)CC2 (stereo not drawn)	none
